# p-CIP stab down: compounds decreasing mouse p/CIP protein stability; Q05BA5; F442A p/CIP-EGFP cells, EGFP fluorescence, 16 h; decrease of EGFP signal, % at 10 µM; actives 0.01% (n = 290,000); AID 1984;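 active = EGFP signal decrease of at least 30% at 10 µM or well 3 SD below plate mean, unless failing retest; inactive = the rest, including hits failing retest or dose response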
# PHOSPHO1 block: PHOSPHO1 (human) inhibition; Q8TCT1; recombinant PHOSPHO1, absorbance phosphatase assay; inhibition, % at 13.3 µM; actives 1.1% (n = 290,000); AID 1565; in the data active = inhibition above about 60%
# Target sequence (Q8TCT1 whole entry, looked up): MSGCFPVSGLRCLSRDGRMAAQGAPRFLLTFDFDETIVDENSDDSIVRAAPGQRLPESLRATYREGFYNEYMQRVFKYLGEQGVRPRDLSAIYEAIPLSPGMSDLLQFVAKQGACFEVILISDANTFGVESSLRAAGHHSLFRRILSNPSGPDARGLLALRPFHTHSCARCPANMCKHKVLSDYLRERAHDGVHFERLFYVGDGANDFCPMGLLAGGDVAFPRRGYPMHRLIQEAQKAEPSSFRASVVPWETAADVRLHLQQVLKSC
# UBC9 SUMO inh: SUMOylation inhibition; HTRF SUMOylation assay, SAE1/SAE2 + UBC9, in vitro; inhibition, % at 35 µM; actives 0.36% (n = 290,000); AID 2006; in the data active = inhibition above about 50%, passing the limit was not always enough
# Target sequence (P63279 whole entry, looked up): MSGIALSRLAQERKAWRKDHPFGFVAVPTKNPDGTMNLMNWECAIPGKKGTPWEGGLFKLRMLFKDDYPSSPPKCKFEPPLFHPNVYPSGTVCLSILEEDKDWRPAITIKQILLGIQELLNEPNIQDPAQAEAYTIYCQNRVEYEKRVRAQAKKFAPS
# NadD inh: blocks S. aureus nicotinate mononucleotide adenylyltransferase. purified NadD enzyme, colorimetric absorbance read-out. inhibition, % at 20 µM. actives 0.78% (n = 360,000). AID 602399; in the data active = inhibition above about 26%
# Numbers stand for hits; - = inactive; . = not tested or not shown. Sampled rows, rich in hits. Any-hit rate of the full collection: about 1.8%.
SMILES,p-CIP stab down,PHOSPHO1 block,UBC9 SUMO inh,NadD inh
CCOC(=O)c1sc2nc3c(SCC(=O)O)cc(C(=O)c4ccccc4O)cn3c(=O)c2c1C,-,-,75.9,-
CCOc1ccc(NC(=O)C2CCCCN2S(=O)(=O)c2ccccc2)cc1 (centres undefined),-,89,-,-
C[C@@H]1CN([C@@H](C)CO)C(=O)CCCn2cc(nn2)CO[C@H]1CN(C)S(=O)(=O)c1cn(C)cn1,.,.,.,-
COCC(=O)N(C)C[C@H]1Oc2ncc(Br)cc2C(=O)N([C@@H](C)CO)C[C@H]1C,.,.,.,-
Fc1ccc(NC(=S)Nc2cccc3cnccc23)cc1,-,-,-,-
COc1ccc(OC)c(C2CC(=O)N3CN(c4cccc(Cl)c4C)CSC3=C2C#N)c1 (centres undefined),-,93,-,32
CCCc1cc(=O)n2[nH]cnc2n1,-,60.8,-,-
O=C1/C(=C\c2ccco2)SC(=S)N1c1ccc(O)cc1,-,-,56.8,-
COc1cc2c(cc1/C=C/C(=O)O)OC(C)C2 (centres undefined),-,-,55,-
CCc1nn2c(=O)cc(COc3ccc(/C=C4\C(=N)N5N=C(C)SC5=NC4=O)cc3)nc2s1,-,60.6,-,-
N#Cc1c(SCc2ccc(Cl)cc2)sc(C(=O)c2ccccc2)c1N,-,89,-,-
O=C(c1cccc(S(=O)(=O)N2CCOCC2)c1)N1CCN(c2ncccn2)CC1,.,.,.,-
C/C=C/Cn1c(N2CCCCCC2)nc2c1c(=O)[nH]c(=O)n2C,-,-,-,-
N#CC1=C2SCN(Cc3ccccc3)CN2C(=O)CC1c1ccccc1F (centres undefined),-,83,-,-
Cc1n[nH]c(=S)c2nn(-c3ccccc3F)c(C)c12,-,65,-,-
COc1ccc(/C=C2\SC(=S)N(c3cccnc3)C2=O)cc1,-,-,-,-
COc1cc2c(cc1OC)CN(CC(=O)Nc1ccc(C)cc1)CC2,-,-,-,-
COc1cc(CNc2ncnc3c2ncn3[C@H]2CN(Cc3ccc4c(c3)OCO4)C[C@@H](CO)O2)cc(OC)c1OC,.,.,.,-
COc1cccc(NC(=O)Nc2c(C)n(C)n(-c3ccccc3)c2=O)c1,-,-,-,-
CC1CCCC(NC(=O)COC(=O)COc2ccc(C#N)cc2)C1C (centres undefined),.,.,.,-
N#CC1=C(N)Oc2c(ccc3ccccc23)C1c1cccs1 (centres undefined),-,93,-,.
COc1cc(Oc2nc(C(F)(F)F)nc3ccccc23)ccc1C=O,-,.,-,-
COc1ccccc1Nc1nc2c(s1)CCC2,-,76,-,-
Cc1ccc(/C=N/NC(=O)c2cccc(S(=O)(=O)Nc3cccc(Cl)c3)c2)o1,-,-,61.0,-
COc1ccccc1C(=O)N/N=C/c1ccc2c(c1)OCO2,-,-,-,-
SMILES,p-CIP stab down,PHOSPHO1 block,UBC9 SUMO inh,NadD inh
COc1ccc(S(=O)(=O)N2CCOCC2)cc1NC(=O)C1CCCCN1S(=O)(=O)c1ccccc1 (centres undefined),.,.,.,-
CC(C)C[C@H]1COc2cc(N3CCC[C@@H]3CO)ccc2S(=O)(=O)N1,.,.,.,-
CCN1C(=O)/C(=C2\C=Cc3cc(C)ccc3N2CC)OC1=S,-,-,-,-
CCOC(=O)CSC1=C(C#N)C(=O)NC2(CCCCC2)S1,-,98,-,-
COCCNC(=O)CCC1CCN(Cc2ccc(-c3ccccc3)cc2)CC1,-,-,79.7,-
Cc1nc(NCCCn2ccnc2)c2oc3ccccc3c2n1,-,-,-,-
FC(F)(F)c1cccc(NC(=S)NNC(=S)NCc2ccccc2)c1,-,103.5,-,-
CCC(=O)Nc1ccc(S(=O)(=O)Nc2nccs2)cc1,-,-,-,-
CN(Cc1ccccc1)C(=O)[C@@H]1CCCN1C(=O)[C@@H]1CCCN1C(=O)c1ccc(Cl)cc1,.,.,.,-
Cc1c2c(=O)n(-c3nc4ccccc4s3)nc-2cc(O)n1Cc1ccccc1,-,-,-,42
COc1ccc(Nc2cc(NCCCO)c([N+](=O)[O-])c3nonc23)cc1,-,-,-,-
CC(=O)Nc1ccc(N2C(=O)c3ccc(C(=O)Nc4nnc(SCc5ccc(F)cc5)s4)cc3C2=O)cc1,-,-,-,31
CN(C)c1ccc(/C=C2/C(=O)N(c3ccc([N+](=O)[O-])cc3)N=C2N2CCOCC2)cc1,-,-,87,.
CCc1nc2c(OCCC3CCCCC3)cccn2c1N(C=O)Cc1ccccc1,.,.,.,-
CC(C)C(=O)N1CCC1(C)C(=O)NCc1cc(Cl)ccc1F (centres undefined),.,.,.,-
O=C1NC[C@H](Cc2ccccc2)N(C[C@H]2CCCN2C[C@H](Cc2ccccc2)N2C[C@H](Cc3ccccc3)N(CC3CCCCCC3)C(=O)C2=O)C1=O,.,.,.,-
CCOc1ccc(NC(=S)Nc2cccc3cnccc23)cc1,-,-,89.3,-
S=c1[nH]nc(C2COc3ccccc3O2)o1 (centres undefined),-,96.2,-,-
Cc1ccccc1OC(C)C(=O)N1CCC(Cc2ccccc2)CC1 (centres undefined),-,68,-,-
CCn1c(NCc2ccc3c(c2)OCO3)nc2ccccc21,-,65,-,-
COc1ccccc1NC(=S)NNC(=O)c1ccc(O)cc1,-,71,-,-
Cn1c(COc2cccc3cccnc23)nnc1SCC(=O)O,-,-,-,-
CCn1c(=O)n(Cc2ccco2)c(=N)c2c3c(sc21)COC(C)(C)C3,-,63.3,-,-
CCCCOc1ccc(CSc2nc(C)[nH]c2[N+](=O)[O-])cc1[N+](=O)[O-],-,61,-,-
CCOc1ccc(-c2c(C(=O)N/N=C/c3ccc(Cl)cc3)nnn2-c2nonc2N)cc1,-,-,.,-
SMILES,p-CIP stab down,PHOSPHO1 block,UBC9 SUMO inh,NadD inh
Cc1ccccc1-n1c(C)nnc1SCC(=O)NCC1CCCO1 (centres undefined),-,67,-,-
CN(CC(=O)Nc1ccc(F)c(F)c1F)C(=O)C1(c2ccccc2)CC1,.,.,.,-
CCOc1ccc2nc(N3CCC(C(=O)NC4CCCCC4)CC3)sc2c1,-,65,-,-
C/C(=N\NS(=O)(=O)c1ccc(C)c([N+](=O)[O-])c1)c1cc2ccccc2o1,-,78.9,-,-
Cn1cc(-c2csc(C(O)c3ccccc3)n2)cn1 (centres undefined),.,.,.,-
Cc1[nH]c2ccc(F)cc2c(=O)c1SC(F)(F)C(F)C(F)(F)F (centres undefined),-,88,-,-
CCCS(=O)(=O)NC(=O)C1(C)CCN(C(=O)c2ccc3ccccc3c2)C1 (centres undefined),.,.,.,-
O=c1oc2c3c4c(cc2s1)CCCN4CCC3,-,-,78,-
COc1cccc(CNC(=O)[C@H](C)NC(=O)N2CC(=O)Nc3ccccc32)c1,.,.,.,-
CN(C)c1ccc(/C=C/C=C2/SC(=S)N(c3ccccc3)C2=O)cc1,-,-,-,43.2
Cc1cc(S(=O)(=O)Nc2ccc(N(C)C)cc2)c(C)s1,-,67,-,-
COCCCN1C(=O)C(CC(=O)NCCc2ccccn2)CC(C(=O)N2CCOCC2)=C1C (centres undefined),.,.,.,-
COc1ccc(N2C(=O)Cc3c2nc(N)c(C#N)c3N)cc1,-,-,-,-
CC1CCC/C(=N\NC(=S)Nc2ccccc2)C1 (centres undefined),-,-,-,-
CCOc1ccc(NC(=O)COc2cccc3c2CCN(Cc2cccnc2)C3=O)cc1,-,-,-,-
c1ccc(OCC2CCNCC2)nc1,-,.,-,-
